High-throughput results (PubChem)
PTAP TSG101 blk – qHTS Assay for Iinhibitors of HIV-1 Budding by Blocking the Interaction of PTAP/TSG101. Fluorescence polarization, FITC-PTAP peptide / Tsg101 binding. Potency, µM (top dose mostly 115 µM), most hits filed as inhibitors. 340,000 tested, under 10 active. AID 493005, 2010; active = well fitted inhibition curve with a large enough effect in the main read-out, with a control signal flat, not every such curve was filed as active; inconclusive = small, poorly fitted or top-dose-only effect, or effect the other way, or a change in a side signal; inactive = no such curve, though single readings can be large or run the other way
Target sequence (Q99816 whole entry, looked up): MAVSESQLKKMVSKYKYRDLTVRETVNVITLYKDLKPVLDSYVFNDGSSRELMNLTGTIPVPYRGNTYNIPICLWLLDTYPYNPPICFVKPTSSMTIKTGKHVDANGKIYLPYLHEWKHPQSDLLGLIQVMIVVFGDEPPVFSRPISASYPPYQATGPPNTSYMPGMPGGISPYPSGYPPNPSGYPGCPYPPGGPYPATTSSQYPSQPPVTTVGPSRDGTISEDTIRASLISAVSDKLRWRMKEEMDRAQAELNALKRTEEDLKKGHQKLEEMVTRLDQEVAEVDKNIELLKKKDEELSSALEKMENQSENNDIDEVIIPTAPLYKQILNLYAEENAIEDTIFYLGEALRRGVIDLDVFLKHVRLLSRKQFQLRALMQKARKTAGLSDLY
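Tsg101 binding domain (10 uM final) was mixed with compound and a FITC-labeled PTAP peptide (50 nM final) in HEPES pH 7.5 buffer with NaCl, Tween 20, EDTA and TCEP; fluorescence polarization was read after 20 min at r.t.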
KB-3-1 tox – qHTS assay for MDR1-selective chemotherapeutics: Primary screen using the parental adenocarcinoma cell KB-3-1 | KB-3-1 viability, CellTiter-Glo ATP luminescence, 72 h | Potency, µM (series often up to 46.1 µM), hits mostly cytotoxic | AID 1347075, 2019 | actives 1.4% (n = 400,000); note: nearly all actives have a fitted effect of over 60% in size
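Using CellTiter-Glo luminescence, growth of non-resistant KB-3-1 adenocarcinoma cells is assessed 72 h after pin-tool compound addition at 37 °C. Normalized responses across the concentration series yield fitted curves.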
PINK1 modulator – A Quantitative High throughput Screen to Identify Chemical Modulators of PINK1 Expression; PINK1 immunofluorescence, high-content cytometry, 24 h; Potency, µM (series often up to 76.6 µM), usual class: activators; actives 0.2% (n = 410,000); active = well fitted activation curve with a large enough effect; inconclusive = small, poorly fitted or top-dose-only effect; cell line not stated here; note: nearly all actives have a fitted effect of over 65% in size
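Readout is PINK1 immunofluorescence, quantified alongside mitochondrial, cell and nuclear markers by laser-scanning microplate cytometry. Cells from a stable line were exposed to compound titrations (5 concentrations) for 24 hours, with CCCP controls.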
SW480 rerep – A quantitative high throughput screen for small molecules that induce DNA re-replication in SW480 colon adenocarcinoma cells; SW480 DNA re-replication, Hoechst DNA content imaging, 48 h; Potency, µM (top dose mostly 46.1 µM), hits mostly activators; actives 1.8% (n = 340,000); AID 624297, 2012; note: nearly all actives have a fitted effect of over 55% in size
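250 cells/well; 23 nL cpd via pin tool; 48 hr, 37 C, 5% CO2; Hoechst 40 min; imager read of total nuclear intensity, ex 405/em 500-530 nm.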
KB-V1 MDR tox – qHTS assay for MDR1-selective chemotherapeutics: Primary screen using the drug-selected MDR subline cells KB-V1. KB-V1 MDR cells viability, CellTiter-Glo, 72 h. Potency, µM (doses to about 46.1 µM), actives largely listed as cytotoxic. actives 3.4% (n = 400,000). AID 1347076, 2019; note: nearly all actives have a fitted effect of over 60% in size
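KB-V1 MDR subline cells in DMEM (phenol-red free, 10% FBS) exposed to compounds in qHTS concentration series for 72 h at 37 degrees C. Viability read by CellTiter-Glo luminescence; concentration-effect curves fitted after normalization and correction.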
MCF10A rerep – A quantitative high throughput screen for small molecules that induce DNA re-replication in MCF 10a normal breast cells | AID 624296, 2012 | MCF 10A DNA re-replication, Hoechst nuclear intensity, 48 h | Potency, µM (titrated, usually from 46.1 µM), usual class: activators | actives 2.9% (n = 350,000); note: nearly all actives have a fitted effect of over 50% in size
Hits are given with their value; - = inactive; ? = inconclusive; . = no result given. Shown are actives, neighbours in structure and some others; about 6.8% of the full set was active somewhere. Unless noted, calls come from the whole dose curve; as a rule, active = well fitted curve in the direction sought with a large enough effect; inconclusive = small, poorly fitted or top-dose-only effect, or another doubt; inactive = no such curve, though single readings can be large; an effect the other way counts as inactive or inconclusive.

SMILES	PTAP TSG101 blk	KB-3-1 tox	PINK1 modulator	SW480 rerep	KB-V1 MDR tox	MCF10A rerep
CCn1c(Cl)c(C=O)s/c1=N\S(=O)(=O)c1ccccc1	-	?	-	15µM	?	1.2µM
CCN(Cc1ccccc1)c1ccc(/C=N/NS(=O)(=O)c2cccc([N+](=O)[O-])c2)cc1	-	-	-	-	16µM	?
COC(=O)c1ccc(NC(=O)CC2C(=O)N(c3ccc(C)cc3)C(=O)N2Cc2ccc(OC)cc2)cc1 (stereo not given)	.	.	-	.	.	.
Cc1cc(C)n2nc(C(=O)OCC(=O)c3ccccc3)nc2n1	-	-	-	8.2µM	-	?
CCOC(=O)Cc1ccc(NC(=O)N(C(C)C)C2CCN(C(C)=O)CC2)cc1	.	-	-	.	-	.
COC(=O)c1cc2oc(C)cc2n1Cc1cccc(Cl)c1	.	-	-	.	-	.
COc1ccc(CCNC(=O)c2cc3c(=O)[nH]c4ccc(C)cc4c3s2)cc1OC	.	-	-	.	-	.
CCOc1ccc(NC(=O)c2cc3cc4ccc(OC)cc4nc3o2)cc1	-	-	-	?	-	11.6µM
CSc1ccc(CNC(=O)Cc2ccc(NC(=O)C3=C(C)OCCS3)cc2)cc1	-	5.8µM	-	-	?	?
CN(C)c1ccc(NS(=O)(=O)c2ccc(Cl)cc2)cc1	-	-	-	20.6µM	-	-
O=S1(=O)N=C(Oc2ccc(Br)cc2)c2ccccc21	.	-	.	.	-	.
CCCCOc1ncnc2c1[nH]c1ccc(OCC)cc12	-	-	-	-	?	-
CCNc1nc(C)c2cc(Br)c(=O)n(CC)c2n1	-	?	-	-	6.51µM	?
CCC(Sc1ncccc1C(=O)Oc1ccccc1Cl)C(=O)Nc1ccccc1OC (stereo not given)	.	.	-	.	.	.
O=C(Nc1ccc([N+](=O)[O-])cc1)Nc1ccon1	-	0.58µM	-	?	6.5µM	5.8µM
COc1ccccc1CNC(=O)c1cc2ccc3ccc(C)[nH]c3c2n1	.	-	-	.	?	.
NC1=NC(=O)/C(=C\c2ccc(-c3ccc(Cl)cc3)o2)S1	-	-	-	?	?	7.3µM
Cc1cccc(C(=O)NC2=NCCS2)c1	-	-	-	6.51µM	-	?
O=C(NC1=NCCS1)c1ccccc1	-	-	-	-	-	-
COC(=O)c1c(C)oc2ccc(N(C(=O)c3ccncc3)S(=O)(=O)c3ccc(C)cc3)cc12	-	5.2µM	-	6.5µM	1.6µM	?
Cc1cc(C)c(NC(=O)c2cc(S(=O)(=O)N3CCOCC3)ccc2F)c(C)c1	-	-	-	-	-	-
CCOc1cc(CNn2cn[nH]c2=S)cc(Cl)c1OCc1ccccc1F	-	-	-	?	16µM	-
COc1ccc(OCCNC2CCCC2)cc1	-	-	-	-	-	-
CC(C)c1ccc(Nc2c(-c3ccc(N4CCOCC4)cc3)nc3ncccn23)cc1	.	-	-	.	-	.
Cc1sc2ncn(CC(=O)NCC(=O)N(C)C3CCCCC3)c(=O)c2c1C	-	-	-	-	23µM	-
SMILES	PTAP TSG101 blk	KB-3-1 tox	PINK1 modulator	SW480 rerep	KB-V1 MDR tox	MCF10A rerep
Cc1ccc(SCc2c(C#N)c3ccccc3n2C)cc1	-	-	-	-	-	-
O=C(Nc1nnc(-c2ccc(Cl)cc2)o1)C1=COCCO1	-	-	-	-	8.2µM	-
COc1ccc(CN2CCC2(C)C(=O)Nc2cccc(NS(C)(=O)=O)c2)c2ccccc12 (stereo not given)	.	?	-	.	2.9µM	.
COc1ccc(NC(=O)c2cc(CN3CCCC3)on2)cc1Cl	.	-	-	.	-	.
COc1ccc(-c2cc(N)n(S(=O)(=O)c3c(F)c(F)c(F)c(F)c3F)n2)cc1OC	-	10.3µM	?	?	9.2µM	?
COc1cccc(-c2nc(S(=O)(=O)c3ccccc3)c(NCc3ccccc3)o2)c1	.	-	-	.	-	.
COC(=O)[C@@]12C[C@@H](CC(=O)NCc3cccs3)C(=O)N(Cc3cccc4ccccc34)C1=CCC(C)(C)C2	.	?	.	.	16µM	.
CCOc1ccc(C(C(=O)NCC2CCCO2)N(CCc2cccc(C)c2)C(=O)c2snc(C(N)=O)c2N)cc1 (stereo not given)	-	?	-	-	21µM	?
Cc1cc(C)c(NC(=O)CSc2cn(CC(=O)N3CCOCC3)c3ccccc23)c(C)c1	.	.	-	.	.	.
COc1ccc(C(=O)OCc2cc(C)ccc2C)cc1S(=O)(=O)N1CCCC1	-	-	-	-	5.2µM	?
CCCCn1cnc2cc(NCc3ccccc3Cl)ccc21	.	-	-	.	-	.
CC(C)c1ccc(C2(C)NC(=O)N(CC(=O)NCC3COc4ccccc4O3)C2=O)cc1 (stereo not given)	-	-	-	-	16µM	-
CCCCOc1ccc(C(=O)NCCc2sc3nc(-c4ccc(OC)cc4)nn3c2C)cc1	.	-	-	.	-	.
O=C(c1cccc(S(=O)(=O)NCc2ccccc2)c1)N1CCN(c2ccccc2Cl)CC1	-	?	-	16.4µM	-	?
O=[N+]([O-])c1ccc(N2CCN(c3ccc(O)cc3)CC2)cn1	-	-	-	-	?	-
Cc1ccc(/C=N/NC(=O)c2ccc3c(c2)OCCO3)s1	-	21µM	-	16µM	?	?
CCOC(=O)c1cc(S(=O)(=O)N2CCN(c3cc(Cl)ccc3C)CC2)[nH]n1	.	-	-	.	-	.
C=CCn1c(SCC(=O)c2[nH]c(C)c(C(=O)OC)c2C)nc2scc(-c3ccc(OC)c(OC)c3)c2c1=O	-	4.11µM	-	-	6.51µM	?
Cn1c(C(=O)NCCCN2CCN(c3ccccc3F)CC2)cc2c(=O)[nH]c3ccccc3c21	-	-	-	-	?	23.1µM
Cc1cc(-c2cccnc2)c(C#N)c(SCc2cccc(F)c2)n1	-	-	-	-	12µM	-
Cc1ccc(OCC(O)Cn2c3ccccc3c3ccccc32)cc1 (stereo not given)	-	-	.	?	?	-
COc1cc(=O)n2c(c1C(=O)NC(C)c1ccco1)CCN(C(=O)c1[nH]c(C)cc1C)CC2 (stereo not given)	.	.	-	.	.	.
Cc1ccc(-c2nc(CS(=O)CC(=O)NC3CC3)c(C)o2)cc1 (stereo not given)	-	-	-	-	-	21µM
N#C/C(=C\c1ccc(N2CCOCC2)cc1)c1ccccc1	-	-	-	-	-	?
CC(C)(C)CN1CCN(Cc2cc3ccccc3[nH]2)CC1CCO (stereo not given)	-	?	-	?	-	0.651µM
CCOC(=O)Cc1nc2ccccc2[nH]1	-	-	-	2µM	-	5.01µM
COc1ccc(CCn2c(N)c(C(=O)NCc3ccco3)c3nc4ccccc4nc32)cc1OC	-	-	-	-	-	-
COc1cc(/C=N/Nc2ccc([N+](=O)[O-])cn2)cc(OC)c1O	-	-	-	16µM	-	21µM
